For 8 compounds, Potency results are on record in PubChem BioAssay (Tox21).

Inconclusive results are not listed. The source made the active and inactive calls. Unless noted, calls come from the whole dose curve.

Experiment [1] is described as follows: Nuclear factor erythroid 2-related factor 2/antioxidant responsive element (Nrf2/ARE) small molecule agonists: luciferase reporter gene qHTS assay in human keratinocytes (AID 1919969). Note: nearly all actives have a fitted effect of over 35% in size. Note: potency is the fitted concentration of half-maximal effect.
The target in experiment [2] is Gonadotropin-releasing hormone receptor (Homo sapiens) (UniProt P30968). The experiment is described as follows: Human gonadotropin-releasing hormone receptor (GnRHR) small molecule agonists, calcium flux assay in GnRHR-HEK293 cells (AID 1920063). Note: nearly all actives have a fitted effect of over 35% in size. Note: potency is the fitted concentration of half-maximal effect. In short, it runs like this:
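Fluorescence kinetics (480 nm excitation, 540 nm emission; 3 min, 1 s steps) report calcium mobilisation in human GnRHR-HEK293 cells in agonist mode. Dye incubation: 1 h, 37 C.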
A general note: Calcium flux is commonly read through the fluorescence of an indicator in the cells.

Experiment [3] concerns the target KiSS-1 receptor (Homo sapiens) (UniProt Q969F8). Nature of the experiment: Human kisspeptin (KISS1R) small molecule agonists, calcium flux assay in KISS1R-HEK293 cells (AID 1920064; active = well fitted activation curve with a large enough effect in the repeat runs). An outline of the steps: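 Measures KISS1R agonism through calcium-sensitive dye fluorescence in stably transfected HEK293 cells, read for 3 min after pin-tool compound delivery; 15-point titrations in triplicate.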

A short description of experiment [4]: G protein-coupled receptor (GPCR) small molecule agonists, calcium flux assay: HEK293 wild type cell line counter screen (AID 1920065). An outline of the steps: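 Readout: fluorescence at 480 nm excitation/540 nm emission, sampled at 1 s intervals for 3 min. Cells had been cultured 18 h, then dye-loaded 1 h at 37 C before compound or ATP addition.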
Experiment [5] can be described thus: p53 small molecule agonists, cell-based qHTS assay with human liver microsomes (AID 1963577). In short, it runs like this:
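Compounds act here after metabolic activation: human liver microsomes and NADPH, both at 0.5 mg/mL final, were co-added to p53RE-bla cells. Incubation ran 16 h at 37 C, followed by LiveBLAzer detection.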
In general terms: In qHTS, concentration-response curves come from the screen itself.

Experiment [6] in a line: p53 small molecule agonists, cell-based qHTS assay with rat liver microsomes (AID 1963578). In short, it runs like this:
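Read-out is beta-lactamase reporter fluorescence (LiveBLAzer, 2 h, room temperature, dark) in p53RE-bla cells treated 16 h at 37 C with compound, rat liver microsomes and NADPH, both 0.5 mg/mL final.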

Experiment [7] addresses 5-hydroxytryptamine receptor 2A (Homo sapiens) (UniProt P28223). The experiment is described as follows: 5-hydroxytryptamine receptor 2A (HTR2A) small molecule antagonists, cell-based qHTS assay (AID 1963586). Note: nearly all actives have a fitted effect of over 45% in size. Note: potency is the fitted concentration of half-maximal effect. In short, it runs like this: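 Antagonist-mode intracellular calcium assay: DOI (4 nM) added after 5 min compound pre-incubation at room temperature to dye-loaded HTR2A-CHO cells. Fluorescence followed for 3 min, sampled every second.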

For experiment [8] the target is unchanged. The experiment is described as follows: 5-hydroxytryptamine receptor 2A (HTR2A) small molecule agonists, cell-based qHTS assay (AID 1963587). Note: nearly all actives have a fitted effect of over 30% in size. Note: potency is the fitted concentration of half-maximal effect. In short, it runs like this: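 Kinetic calcium-flux fluorescence (2 min, 1 sec intervals) after compound addition in agonist mode. HTR2A-CHO cells were cultured 18 h, then dye-loaded 1 h at 37 C.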
Experiment [9] can be described thus: cAMP Responsive Elements (CRE) small molecule antagonists, cell-based qHTS assay (AID 1963591; active = well fitted inhibition curve with a large enough effect in the signal ratio in the repeat runs, not every such curve was filed as active; the % refers to the signal ratio). In short, it runs like this: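 Inhibition of NKH477-driven (0.25 uM final) CRE-beta-lactamase signal in HEK293T cells, 3 h compound exposure at 37 °C, detected by FRET substrate fluorescence.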
The target of experiment [10] is Beta-2 adrenergic receptor (Homo sapiens) (UniProt P07550). The experiment is described as follows: Adrenergic beta2 receptor (ADRB2) small molecule antagonists, cell-based qHTS assay (AID 1963592). Note: series mostly up to about 92 µM; nearly all actives have a fitted effect of over 50% in size. An outline of the steps: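 Cells (CHO, stable ADRB2 overexpression) incubated 18-20hr at 37C; compounds added from DMSO; agonist mix (1nM isoproterenol, 100uM IBMX, 25uM Ro-20-1724) added; 0.5hr RT; d2-cAMP and anti-cAMP-cryptate added; 1hr RT; 665/615 nm read.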

The target is the same in experiment [11]. Nature of the experiment: Adrenergic beta2 receptor (ADRB2) small molecule agonists, cell-based qHTS assay (AID 1963593).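 Note: CHO cells stably overexpressing human ADRB2.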 In short, it runs like this:
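CHO cells stably over-expressing ADRB2 were plated overnight at 37C, then dosed with compounds plus a stimulation mix containing 100uM IBMX and 25uM Ro-20-1724 for 0.5hr at room temperature. cAMP was measured by HTRF competition, 1hr.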

In experiment [12] the target is D(2) dopamine receptor (Homo sapiens) (UniProt P14416). The experiment is described as follows: Dopamine D2 receptor (DRD2) small molecule agonists, cell-based qHTS assay (AID 1963594). Note: nearly all actives have a fitted effect of over 35% in size. In short, it runs like this: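 cAMP accumulation in DRD2-HEK293 cells measured by HTRF after 1 h detection; compounds added 10 min before NKH477 (200nM […]) forskolin-analogue stimulation, 30 min at room temperature, with Ro20-1724 present at 0.1 mM final.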

Experiment [13] has the same target. Nature of the experiment: Dopamine D2 receptor (DRD2) small molecule antagonists, cell-based qHTS assay (AID 1963595; active = well fitted inhibition curve with a large enough effect in the signal ratio in the repeat runs, with a control signal flat; the % refers to the signal ratio; note: potency is the fitted concentration of half-maximal effect). An outline of the steps:
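HEK293 cells stably expressing DRD2, preincubated with 0.1 mM Ro20-1724 and compounds 10 min, were stimulated with 200 nM NKH477 plus 12 nM quinpirole for 30 min at room temperature; cAMP measured by HTRF (665/620 nm).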

Experiment [14] in a line: p53 small molecule agonists, cell-based qHTS assay: qHTS cell viability counter screen (AID 1963581). Note: nearly all actives have a fitted effect of over 45% in size. An outline of the steps:
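In the same plates used for the p53 bla reporter, HCT-116 cells given compounds for 16 h at 37 C received CellTiter-Glo; luminescence was recorded 30 min later at room temperature.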

Experiment [15] in a line: p53 small molecule agonists, cell-based qHTS assay (AID 1963582; active = well fitted activation curve with a large enough effect in the signal ratio in the repeat runs, not every such curve was filed as active; the % refers to the signal ratio). An outline of the steps: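 Compounds are pin-transferred in DMSO onto p53RE-bla cells and incubated 16 h at 37 C. The B/G FRET beta-lactamase substrate is then applied for 2 h at RT and fluorescence recorded.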
Experiment [16] can be described thus: cAMP Responsive Elements (CRE) small molecule agonists, cell-based qHTS assay (AID 1963590). An outline of the steps:
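Cell line: CRE-bla HEK 293T; medium DMEM/10% dialyzed FBS/0.1 mM NEAA/1 mM pyruvate/25 mM HEPES; 3 h compound exposure; beta-lactamase FRET readout after 2 h substrate loading at RT.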

Experiment [17] in a line: p53 small molecule agonists, cell-based qHTS assay with rat liver microsomes: qHTS cell viability counter screen (AID 1963580). Note: nearly all actives have a fitted effect of over 45% in size. Note: potency is the fitted concentration of half-maximal effect. In short, it runs like this:
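HCT-116 p53RE-bla, 4,000 cells/well, 5 h pre-incubation; cpd + rat liver microsomes 0.5 mg/mL + NADPH 0.5 mg/mL (final); 16 h, 37 C; CellTiter-Glo, 30 min RT; luminescence.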

The target in experiment [18] is Muscarinic acetylcholine receptor M1 (Homo sapiens) (UniProt P11229). The experiment is described as follows: Cholinergic receptor muscarinic 1 (CHRM1) small molecule antagonists, cell-based qHTS assay (AID 1963588). Note: nearly all actives have a fitted effect of over 40% in size. In short, it runs like this: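 CHRM1-CHO calcium-flux assay, antagonist mode. Cells were seeded 18 h, dye-loaded 1 h at 37 C and given compound for 5 min at RT, then acetylcholine was added at 50nM. FDSS fluorescence was read 3 min; 15 concentrations, three runs.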

Experiment [19] has the same target. Nature of the experiment: Cholinergic receptor muscarinic 1 (CHRM1) small molecule agonists, cell-based qHTS assay (AID 1963589). Note: nearly all actives have a fitted effect of over 35% in size. An outline of the steps: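 Each compound was tested at 15 concentrations across three independent runs on dye-loaded CHO cells stably expressing human CHRM1, reading intracellular calcium fluorescence kinetically at 1 sec intervals.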

The nature of experiment [20]: p53 small molecule agonists, cell-based qHTS assay with human liver microsomes: qHTS cell viability counter screen (AID 1963579). Note: nearly all actives have a fitted effect of over 45% in size. An outline of the steps:
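Cells carrying the p53 response-element beta-lactamase reporter are treated for 16 h at 37 C with test compounds in the presence of human liver microsomes and NADPH (both 0.5 mg/mL final); ATP-based CellTiter-Glo luminescence then reports viability.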

Sequence of KiSS-1 receptor (Homo sapiens) (Q969F8 whole entry, looked up): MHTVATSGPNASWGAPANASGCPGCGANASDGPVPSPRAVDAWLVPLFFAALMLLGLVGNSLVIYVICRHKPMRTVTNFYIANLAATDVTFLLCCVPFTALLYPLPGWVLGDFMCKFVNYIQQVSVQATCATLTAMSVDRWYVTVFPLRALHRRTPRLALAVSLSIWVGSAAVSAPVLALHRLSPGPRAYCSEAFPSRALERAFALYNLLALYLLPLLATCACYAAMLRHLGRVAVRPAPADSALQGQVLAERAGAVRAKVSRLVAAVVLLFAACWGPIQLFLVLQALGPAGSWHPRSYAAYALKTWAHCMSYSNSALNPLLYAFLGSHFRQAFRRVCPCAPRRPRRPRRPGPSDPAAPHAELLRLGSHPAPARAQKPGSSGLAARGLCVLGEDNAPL
Sequence of Beta-2 adrenergic receptor (Homo sapiens) (P07550 whole entry, looked up): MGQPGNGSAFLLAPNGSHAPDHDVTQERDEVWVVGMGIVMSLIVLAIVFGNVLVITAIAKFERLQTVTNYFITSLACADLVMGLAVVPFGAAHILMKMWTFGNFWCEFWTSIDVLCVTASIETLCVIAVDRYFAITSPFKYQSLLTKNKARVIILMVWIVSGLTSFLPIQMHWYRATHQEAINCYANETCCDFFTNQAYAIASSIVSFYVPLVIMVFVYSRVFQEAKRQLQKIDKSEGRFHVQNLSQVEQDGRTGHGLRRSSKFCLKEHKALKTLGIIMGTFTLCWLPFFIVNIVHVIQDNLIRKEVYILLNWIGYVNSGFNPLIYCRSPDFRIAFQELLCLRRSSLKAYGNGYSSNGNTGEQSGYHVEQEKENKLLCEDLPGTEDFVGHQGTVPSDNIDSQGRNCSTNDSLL
Sequence of 5-hydroxytryptamine receptor 2A (Homo sapiens) (P28223 whole entry, looked up): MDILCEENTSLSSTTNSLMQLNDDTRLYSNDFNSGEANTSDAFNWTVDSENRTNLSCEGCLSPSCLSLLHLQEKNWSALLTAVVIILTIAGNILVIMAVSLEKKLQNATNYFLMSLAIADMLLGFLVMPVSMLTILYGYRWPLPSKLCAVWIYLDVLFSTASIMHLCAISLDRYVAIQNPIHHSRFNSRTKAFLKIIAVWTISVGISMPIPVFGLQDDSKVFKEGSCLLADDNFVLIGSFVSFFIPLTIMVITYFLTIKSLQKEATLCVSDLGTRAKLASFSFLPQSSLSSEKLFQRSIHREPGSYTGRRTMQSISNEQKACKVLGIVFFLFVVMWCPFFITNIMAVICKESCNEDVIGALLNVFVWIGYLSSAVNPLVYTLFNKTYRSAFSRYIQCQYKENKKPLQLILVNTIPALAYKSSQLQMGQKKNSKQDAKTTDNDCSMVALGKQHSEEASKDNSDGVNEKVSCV
Sequence of Muscarinic acetylcholine receptor M1 (Homo sapiens) (P11229 whole entry, looked up): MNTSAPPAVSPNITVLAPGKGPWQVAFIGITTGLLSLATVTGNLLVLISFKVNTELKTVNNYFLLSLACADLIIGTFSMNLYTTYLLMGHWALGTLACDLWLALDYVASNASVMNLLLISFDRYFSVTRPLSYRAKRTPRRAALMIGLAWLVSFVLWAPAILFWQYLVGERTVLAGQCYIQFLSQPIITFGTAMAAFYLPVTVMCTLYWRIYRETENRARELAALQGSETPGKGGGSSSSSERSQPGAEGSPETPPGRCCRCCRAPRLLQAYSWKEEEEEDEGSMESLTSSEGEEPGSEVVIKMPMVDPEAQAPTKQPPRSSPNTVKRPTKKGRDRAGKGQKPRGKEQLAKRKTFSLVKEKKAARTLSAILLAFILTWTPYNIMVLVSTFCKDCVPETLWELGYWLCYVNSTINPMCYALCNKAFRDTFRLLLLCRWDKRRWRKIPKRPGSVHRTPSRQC
Sequence of D(2) dopamine receptor (Homo sapiens) (P14416 whole entry, looked up): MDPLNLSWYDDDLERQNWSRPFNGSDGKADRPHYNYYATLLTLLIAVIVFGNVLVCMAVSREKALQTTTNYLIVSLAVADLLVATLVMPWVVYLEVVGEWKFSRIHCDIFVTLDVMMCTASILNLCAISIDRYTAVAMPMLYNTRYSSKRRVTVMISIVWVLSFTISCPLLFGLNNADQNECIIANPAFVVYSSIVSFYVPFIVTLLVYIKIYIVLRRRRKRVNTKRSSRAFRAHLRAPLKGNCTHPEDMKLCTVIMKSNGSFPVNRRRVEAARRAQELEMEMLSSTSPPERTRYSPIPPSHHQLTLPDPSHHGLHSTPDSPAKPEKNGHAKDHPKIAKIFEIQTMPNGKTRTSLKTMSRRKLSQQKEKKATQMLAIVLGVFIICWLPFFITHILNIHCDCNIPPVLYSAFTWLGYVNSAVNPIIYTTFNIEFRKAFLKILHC
Sequence of Gonadotropin-releasing hormone receptor (Homo sapiens) (P30968 whole entry, looked up): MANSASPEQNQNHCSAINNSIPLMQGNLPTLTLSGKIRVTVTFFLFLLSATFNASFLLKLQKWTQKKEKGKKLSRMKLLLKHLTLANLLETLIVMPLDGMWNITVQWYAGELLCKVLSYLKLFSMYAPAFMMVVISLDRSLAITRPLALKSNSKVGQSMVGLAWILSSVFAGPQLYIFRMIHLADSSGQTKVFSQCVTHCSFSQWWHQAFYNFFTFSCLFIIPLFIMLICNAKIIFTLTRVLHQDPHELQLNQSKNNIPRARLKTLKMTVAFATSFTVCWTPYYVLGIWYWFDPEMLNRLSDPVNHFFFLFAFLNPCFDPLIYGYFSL

With `CCCCc1ccc2nc(NC(=O)OC)[nH]c2c1`, in [1], the Potency was 4.22 µM (active). Further, the Potency entry in experiment [2], in [3], in experiment [4], in experiment [5], in experiment [6] and in experiment [7] was “inactive” each time. Moreover, the Potency entry in experiment [8], in experiment [9], in [10], in [11], in [12] and in experiment [13] was “inactive” each time.

`CN(C)[C@@H](CCOc1cccc2ccccc12)c1ccccc1`: the Potency entry in [1], in experiment [2], in [3], in experiment [4], in experiment [5] and in experiment [6] was “inactive” each time. Besides, the Potency result in [14], in experiment [15], in experiment [16], in [10], in experiment [12] and in experiment [13] was “inactive” throughout. In addition, the Potency was 3.26 µM (active) in experiment [7] and 10.7 µM (active) in [8].

Regarding `CCCCCCCCCCCCOCCOS(=O)(=O)O`, the Potency result in experiment [1], in [3], in [4], in [5], in experiment [6] and in experiment [17] was “inactive” each time. Moreover, the Potency entry in [15], in [18], in [19], in experiment [11], in experiment [12] and in experiment [13] was “inactive” in each case. Moreover, in experiment [2], the Potency is 38.9 µM (active).

As for `O=C(Nc1cccc([N+](=O)[O-])c1)c1cc2ccccc2cc1O`, the Potency in experiment [1] was 61.1 µM (active). In addition, the Potency result in experiment [2], in experiment [3], in [4], in experiment [5], in experiment [6] and in experiment [17] was “inactive” throughout. The Potency result in [14], in [7], in experiment [8], in [19], in experiment [10] and in experiment [12] was “inactive” throughout. Further, the Potency result in [13] is “inactive”.

On to `CCCCCCCC/C=C\CCCCCCCC(=O)N(CCO)CCO`, for which the Potency entry in experiment [1], in [2], in [3], in experiment [4], in experiment [5] and in experiment [6] was “inactive” throughout. Moreover, the Potency entry in experiment [17], in experiment [14], in experiment [7], in experiment [8], in experiment [18] and in experiment [19] was “inactive” each time. Moreover, the Potency entry in experiment [16], in experiment [9], in experiment [10] and in experiment [12] was “inactive” throughout.

With `CC(=O)c1ccc2c(c1)N(CCCN1CCC(CCO)CC1)c1ccccc1S2`, the Potency entry in experiment [1], in experiment [2], in experiment [3], in experiment [4], in [5] and in experiment [20] was “inactive” each time. The Potency result in experiment [17], in experiment [14], in experiment [15], in [8], in experiment [19] and in experiment [9] was “inactive” in each case. The Potency result in [12] is “inactive”. For the same compound, the figures for the Potency in experiment [7] and in experiment [13] were 0.326 µM (active) and 0.0168 µM (active), respectively.

Regarding `C=Cc1ccc(O)c(OC)c1`, the Potency in [1] is 48.6 µM (active). The Potency result in experiment [2], in experiment [3], in experiment [4], in experiment [5], in experiment [6] and in experiment [20] was “inactive” throughout. For the same compound, the Potency result in [18], in experiment [19], in experiment [16], in experiment [9], in experiment [10] and in experiment [12] was “inactive” in each case. Further, the Potency entry in experiment [13] was “inactive”.

Regarding `Oc1cccc2c(O)cccc12`, the values for the Potency in [1] and in experiment [17] were 27.3 µM (active) and 32.4 µM (active), respectively. Also, the Potency result in [2], in experiment [3], in experiment [4], in experiment [5], in experiment [6] and in experiment [14] was “inactive” throughout. Also, the Potency entry in [7], in experiment [8], in [18], in experiment [19], in experiment [16] and in experiment [9] was “inactive” each time. Besides, the Potency result in experiment [12] and in [13] was “inactive” in each case.
